Consider twelve compounds from PubChem BioAssay (NCATS).

Assay [1] is described as follows: Quantitative High-Throughput drug screen in 47 multiple myeloma cell lines against the NCATS MIPE library collection: LP1_DSMZ cell viability assay (AID 1918982). Further: nearly all actives have a fitted effect of over 35% in size. The procedure, abridged:
(§1)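 Viability after 48 h drug exposure was measured as ATP-dependent luminescence. Cells, 500 per well, sat at 37 °C under 5% CO2; DMSO wells set 100%, media-only wells 0%.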

Assay [2] in a line: Quantitative High-Throughput drug screen in 47 multiple myeloma cell lines against the NCATS MIPE library collection: OCIMY7_PLB cell viability assay (AID 1918987). Further: nearly all actives have a fitted effect of over 65% in size. The note with it: OCI-MY7 myeloma viability, CellTiter-Glo ATP, 48 h; viability (% of DMSO): at 45.8 µM (top of the series). The procedure, abridged: as §1
Assay [3] can be described thus: Quantitative High-Throughput drug screen in 47 multiple myeloma cell lines against the NCATS MIPE library collection: OCIMY5_PLB cell viability assay (AID 1918988). Further: nearly all actives have a fitted effect of over 65% in size. The procedure, abridged:
as §1

A short description of assay [4]: Quantitative High-Throughput drug screen in 47 multiple myeloma cell lines against the NCATS MIPE library collection: OPM1_PLB cell viability assay (AID 1918989). Further: nearly all actives have a fitted effect of over 40% in size. The procedure, abridged: as §1
Assay [5] in a line: Quantitative High-Throughput drug screen in 47 multiple myeloma cell lines against the NCATS MIPE library collection: SKMM1_PLB cell viability assay (AID 1919863). Further: nearly all actives have a fitted effect of over 35% in size. The note with it: SKMM1 myeloma viability, CellTiter-Glo ATP, 48 h; viability: hits give low values. The procedure, abridged:
as §1

The nature of assay [6]: Quantitative High-Throughput drug screen in 47 multiple myeloma cell lines against the NCATS MIPE library collection: U266_ATCC cell viability assay (AID 1919864). Further: nearly all actives have a fitted effect of over 35% in size. The procedure, abridged: as §1
Assay [7] is described as follows: Quantitative High-Throughput drug screen in 47 multiple myeloma cell lines against the NCATS MIPE library collection: XG6_PLB cell viability assay (AID 1919865). Further: nearly all actives have a fitted effect of over 40% in size. In a few lines:
as §1

Assay [8] in a line: Quantitative High-Throughput drug screen in 47 multiple myeloma cell lines against the NCATS MIPE library collection: XG1_PLB cell viability assay (AID 1919866). Further: nearly all actives have a fitted effect of over 35% in size. In a few lines: as §1
Assay [9] can be described thus: Quantitative High-Throughput drug screen in 47 multiple myeloma cell lines against the NCATS MIPE library collection: VP6_DJ cell viability assay (AID 1919867). Further: nearly all actives have a fitted effect of over 40% in size. In a few lines: as §1
Assay [10] is described as follows: Quantitative High-Throughput drug screen in 47 multiple myeloma cell lines against the NCATS MIPE library collection: PCM6_Riken cell viability assay (AID 1919870). Further: nearly all actives have a fitted effect of over 30% in size. In a few lines: as §1
Assay [11] is described as follows: Quantitative High-Throughput drug screen in 47 multiple myeloma cell lines against the NCATS MIPE library collection: OPM2_DSMZ cell viability assay (AID 1919872). Further: nearly all actives have a fitted effect of over 30% in size. The procedure, abridged:
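CellTiter-Glo ATP luminescence gave viability after 48 h compound treatment at 37C of 500 multiple myeloma cells per well. Normalisation used DMSO-only wells as 100% and media-only wells as 0% viability; primary qHTS of approved and investigational drugs.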

Assay [12] in a line: Quantitative High-Throughput drug screen in 47 multiple myeloma cell lines against the NCATS MIPE library collection: KMS11_JCRBsus cell viability assay (AID 1919873). Further: nearly all actives have a fitted effect of over 50% in size. The procedure, abridged: as §1
Assay [13] is described as follows: Quantitative High-Throughput drug screen in 47 multiple myeloma cell lines against the NCATS MIPE library collection: RPMI8226_ATCC cell viability assay (AID 1919871). Further: nearly all actives have a fitted effect of over 30% in size. In a few lines:
as §1

The nature of assay [14]: Quantitative High-Throughput drug screen in 47 multiple myeloma cell lines against the NCATS MIPE library collection: KMS28PE_JCRB cell viability assay (AID 1918983). Further: nearly all actives have a fitted effect of over 35% in size. The procedure, abridged:
as §1

Assay [15] in a line: Quantitative High-Throughput drug screen in 47 multiple myeloma cell lines against the NCATS MIPE library collection: L363_DSMZ cell viability assay (AID 1918984). Further: nearly all actives have a fitted effect of over 40% in size. The following applies: L363 myeloma viability, CellTiter-Glo ATP luminescence, 48 h; viability (% of control): at 45.8 µM (top of the series). In a few lines: as §1
Assay [16] can be described thus: Quantitative High-Throughput drug screen in 47 multiple myeloma cell lines against the NCATS MIPE library collection: PE2_PLB cell viability assay (AID 1919869). Further: nearly all actives have a fitted effect of over 35% in size. The procedure, abridged:
as §1

A short description of assay [17]: Quantitative High-Throughput drug screen in 47 multiple myeloma cell lines against the NCATS MIPE library collection: KMS28BM_JCRB cell viability assay (AID 1919874). Further: nearly all actives have a fitted effect of over 35% in size. In a few lines:
as §1

Assay [18] can be described thus: Quantitative High-Throughput drug screen in 47 multiple myeloma cell lines against the NCATS MIPE library collection: KMS34_JCRB cell viability assay (AID 1918985). Further: nearly all actives have a fitted effect of over 40% in size. The procedure, abridged:
as §1

Assay [19] is described as follows: Quantitative High-Throughput drug screen in 47 multiple myeloma cell lines against the NCATS MIPE library collection: UTMC2_PLB cell viability assay (AID 1919868). Further: nearly all actives have a fitted effect of over 55% in size. The following applies: CellTiter-Glo ATP luminescence, 48 h; viability (% of DMSO control): at 45.8 µM (top of the series). The procedure, abridged: as §1

Results filed as inconclusive are left out. Unmarked numbers belong to inactive results. Calls of active or inactive are those of the source. The call rests on the fitted dose curve; in most records, active means well fitted cell-killing curve with a large enough effect; inconclusive means small, poorly fitted or top-dose-only effect, or effect the other way; inactive means no such curve, though single readings can be large or run the other way.
Potency means the concentration at half of the fitted maximal effect.

As to `COc1cc(CNC(=O)CCCCC=CC(C)C)ccc1O`, the Potency entry in assay [1], in assay [3], in assay [4], in [6], in [8] and in [9] was “inactive” in each case. The Potency entry in assay [10], in assay [11] and in assay [12] was “inactive” throughout. Besides, the results for the Potency in [2] and in assay [7] were 14.8 µM (active) and 13.2 µM (active), respectively. Also, in assay [5], the viability is 120%.
Regarding `C[C@@H](O)[C@H]1C(=O)N2C(C(=O)OCOC(=O)C(C)(C)C)=C(SC3CN(C4=NCCS4)C3)[C@H](C)[C@H]12`, the Potency entry in assay [1], in [4], in assay [9], in [13], in assay [11] and in assay [12] was “inactive” in each case. Besides, the viability in [5] was 111%. For the same compound, the Potency in [10] is 23.5 µM (active).
For `O=C(c1ccc(F)c(F)c1Nc1ccc(I)cc1F)N1CC(O)([C@H]2CCCCN2)C1`, the Potency in assay [14] is 18.7 µM (active); in [15], 1.66 µM (active); in [3], 18.7 µM (active); in assay [4] it was 11.8 µM (active); in assay [5] it was 16.6 µM (active); in assay [6], 23.5 µM (active). Further, the Potency is 18.7 µM (active) in assay [7]; 16.6 µM (active) in assay [8]; 9.35 µM (active) in assay [9]; 7.43 µM (active) in [16]; 16.6 µM (active) in assay [10]; 20.9 µM (active) in assay [13]. The Potency in assay [11] is 13.2 µM (active); in assay [12], 18.7 µM (active); in assay [17], 20.9 µM (active). Further, in assay [2], the Potency entry was “inactive”.
`CC(C)(F)C[C@H](N[C@@H](c1ccc(-c2ccc(S(C)(=O)=O)cc2)cc1)C(F)(F)F)C(=O)NC1(C#N)CC1`: the Potency result in assay [1], in [18], in assay [6], in assay [7], in assay [8] and in assay [9] was “inactive” throughout. For the same compound, the Potency result in assay [10], in assay [11], in assay [12] and in [17] was “inactive” throughout. In addition, the Potency in assay [4] is 5.9 µM (active); in assay [16], 6.62 µM (active); in assay [13] it was 20.9 µM (active).
As to `Cn1cc(-c2ccc3nnc(Sc4ccc5ncccc5c4)n3n2)cn1`, the Potency in [1] was 0.001 µM (active); in assay [3], 13.2 µM (active); in assay [7] it was 26.4 µM (active); in assay [8], 26.4 µM (active). Also, the Potency entry in assay [2], in assay [4], in assay [11], in assay [12] and in assay [17] was “inactive” throughout.
Consider `CNC1CCC(N(Cc2cccc(-c3ccncc3)c2)C(=O)c2sc3ccccc3c2Cl)CC1` (stereo unspecified), for which the Potency was 26.4 µM (active) in assay [1]; 10.5 µM (active) in assay [2]; 18.7 µM (active) in assay [3]; 8.33 µM (active) in assay [4]; 18.7 µM (active) in [5]; 16.6 µM (active) in assay [6]. In addition, the Potency in [7] was 8.33 µM (active); in [8] it was 9.35 µM (active); in [9] it was 8.33 µM (active); in assay [19], 10.5 µM (active); in [16], 10.5 µM (active); in assay [10], 8.33 µM (active). The Potency in assay [13] was 26.4 µM (active); in [12], 8.33 µM (active); in assay [17], 18.7 µM (active).
On to `Cc1ccc(S(=O)(=O)OCC(=O)Nc2ccc(C(=O)O)c(O)c2)cc1`, for which the Potency result in assay [1], in [4], in assay [13], in [11] and in [12] was “inactive” throughout. For the same compound, the Potency in [3] is 18.7 µM (active); in assay [7], 3.72 µM (active); in assay [8], 7.43 µM (active); in [19] it was 9.35 µM (active); in assay [16], 20.9 µM (active); in assay [10] it was 20.9 µM (active). For the same compound, the viability in assay [5] is 102%.
For `CC1CNc2c(cccc2S(=O)(=O)N[C@@H](CCCN=C(N)N)C(=O)N2CC[C@@H](C)C[C@@H]2C(=O)O)C1` (stereo partly specified), the Potency result in assay [1], in assay [18], in assay [2], in [6], in [8] and in assay [19] was “inactive” each time. The Potency entry in assay [16], in assay [10], in [13], in assay [11], in assay [12] and in assay [17] was “inactive” in each case. Also, the Potency in assay [7] was 5.9 µM (active).
As for `CN1[C@H]2CC[C@H]1CC(OC(=O)c1c[nH]c3ccccc13)C2` (stereo partly specified), the Potency entry in [1], in [18], in [19], in assay [16], in assay [13] and in [11] was “inactive” each time. Also, the Potency is 10.5 µM (active) in [6], 16.6 µM (active) in assay [7] and 6.62 µM (active) in assay [10].
Consider `CCc1cc(-c2n[nH]c(C)c2-c2ccc3c(c2)OCCO3)c(O)cc1O`, for which the Potency in assay [14] is 4.18 µM (active); in assay [15], 0.148 µM (active); in assay [18], 3.32 µM (active); in assay [2], 1.66 µM (active); in [3], 3.72 µM (active); in assay [4], 6.62 µM (active). The Potency in [6] was 7.43 µM (active); in assay [7], 9.35 µM (active); in assay [8], 4.18 µM (active); in [9] it was 4.18 µM (active); in [16], 8.33 µM (active); in assay [10] it was 8.33 µM (active). The Potency in assay [13] is 6.62 µM (active); in [11], 7.43 µM (active); in assay [12] it was 1.87 µM (active); in assay [17], 11.8 µM (active).
As for `CCOC(=O)[C@H]1O[C@H]1C(=O)N[C@@H](CC(C)C)C(=O)NCCC(C)C`, the Potency result in assay [1], in [2], in assay [8], in assay [16], in assay [11] and in assay [12] was “inactive” each time. For the same compound, in assay [17], the Potency entry was “inactive”. Also, the Potency was 29.6 µM (active) in assay [3], 10.5 µM (active) in assay [6], 6.62 µM (active) in assay [7] and 5.9 µM (active) in assay [10].
Take `COc1cc(F)c(C(C)C)cc1-c1ccc(C(F)(F)F)cc1CN1C(=O)O[C@H](c2cc(C(F)(F)F)cc(C(F)(F)F)c2)[C@@H]1C`: the Potency was 0.662 µM (active) in assay [1], 20.9 µM (active) in assay [7], 23.5 µM (active) in assay [10] and 1.66 µM (active) in [13]. Besides, the Potency result in assay [11], in assay [12] and in [17] was “inactive” throughout.
